Test [1] deals with Zika virus NS2B-NS3 protease (linked construct). As to the kind of experiment: Primary screen NINDS Rhodamine qHTS for Zika virus inhibitors (AID 1347160). Further: nearly all actives have a fitted effect of over 55% in size. Summed up: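 Purified linked NS2B-NS3 protease (NS2B hydrophilic domain joined to NS3 protease by flexible linker), 25 nM in 10 mM Tris-HCl pH 8.0, 0.01% Tween 20. Compounds titrated, 15 min preincubation at room temperature; 1.5 microM Rhodamine110 substrate, FITC fluorescence change over 15 min.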

The test system of test [2] is Zika virus NS2B-NS3 protease (linked). As to the kind of experiment: 384 well plate NINDS AMC confirmatory qHTS for Zika virus inhibitors (AID 1347163).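 Further: linked protease at 5 30 or 60 nM final depending on run; fluorescence of AMC released from Ac-VKTGKR-AMC peptide cleaved by the protease; top concentration of the series differs between compounds; nearly all actives have a fitted effect of over 50% in size.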 Summed up: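 Linked protease 5/30/60 nM final; cpds up to 1 mM final, ~15 min preinc. Substrate Ac-VKTGKR-AMC 30 microM final. RT, dark, 25 min; FI ex 355/em 460; normalized to no-enzyme/no-inhibitor ctrls.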
On the technique in general: Quantitative high-throughput screening tests each substance at several concentrations.

Test [3] in a line: Vero cells viability qHTS for Zika virus inhibitors (AID 1347167). Summed up: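 Cells seeded at 2.5 x 10^5 cells/mL in DMEM with 4% FBS and attached overnight at 37 degrees C, then exposed to compound for 24 to 48 hours. Viability read as ATP content by CellTiter Glo luminescence.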
The target of test [4] is Lysine-specific demethylase 5B (Homo sapiens) (UniProt Q9UGL1). As to the kind of experiment: Optimization screen for KDM5B Histone Demethylases FDH coupled qHTS against the LOPAC library (AID 1347166). The essentials: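 KDM5BDeltaAP (200nM final) preincubated 10 min with compound, then 12.5uM H3K4Me3, 25uM a-ketoglutarate, ascorbate, Fe(II), NAD+ and FDH added; 50mM HEPES pH 7.5, 0.01% Tween-20. NADH fluorescence (340/450 nm) change over 30 min, room temperature.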
Lysine-specific demethylase 5B (Homo sapiens), sequence (Q9UGL1 whole entry, looked up): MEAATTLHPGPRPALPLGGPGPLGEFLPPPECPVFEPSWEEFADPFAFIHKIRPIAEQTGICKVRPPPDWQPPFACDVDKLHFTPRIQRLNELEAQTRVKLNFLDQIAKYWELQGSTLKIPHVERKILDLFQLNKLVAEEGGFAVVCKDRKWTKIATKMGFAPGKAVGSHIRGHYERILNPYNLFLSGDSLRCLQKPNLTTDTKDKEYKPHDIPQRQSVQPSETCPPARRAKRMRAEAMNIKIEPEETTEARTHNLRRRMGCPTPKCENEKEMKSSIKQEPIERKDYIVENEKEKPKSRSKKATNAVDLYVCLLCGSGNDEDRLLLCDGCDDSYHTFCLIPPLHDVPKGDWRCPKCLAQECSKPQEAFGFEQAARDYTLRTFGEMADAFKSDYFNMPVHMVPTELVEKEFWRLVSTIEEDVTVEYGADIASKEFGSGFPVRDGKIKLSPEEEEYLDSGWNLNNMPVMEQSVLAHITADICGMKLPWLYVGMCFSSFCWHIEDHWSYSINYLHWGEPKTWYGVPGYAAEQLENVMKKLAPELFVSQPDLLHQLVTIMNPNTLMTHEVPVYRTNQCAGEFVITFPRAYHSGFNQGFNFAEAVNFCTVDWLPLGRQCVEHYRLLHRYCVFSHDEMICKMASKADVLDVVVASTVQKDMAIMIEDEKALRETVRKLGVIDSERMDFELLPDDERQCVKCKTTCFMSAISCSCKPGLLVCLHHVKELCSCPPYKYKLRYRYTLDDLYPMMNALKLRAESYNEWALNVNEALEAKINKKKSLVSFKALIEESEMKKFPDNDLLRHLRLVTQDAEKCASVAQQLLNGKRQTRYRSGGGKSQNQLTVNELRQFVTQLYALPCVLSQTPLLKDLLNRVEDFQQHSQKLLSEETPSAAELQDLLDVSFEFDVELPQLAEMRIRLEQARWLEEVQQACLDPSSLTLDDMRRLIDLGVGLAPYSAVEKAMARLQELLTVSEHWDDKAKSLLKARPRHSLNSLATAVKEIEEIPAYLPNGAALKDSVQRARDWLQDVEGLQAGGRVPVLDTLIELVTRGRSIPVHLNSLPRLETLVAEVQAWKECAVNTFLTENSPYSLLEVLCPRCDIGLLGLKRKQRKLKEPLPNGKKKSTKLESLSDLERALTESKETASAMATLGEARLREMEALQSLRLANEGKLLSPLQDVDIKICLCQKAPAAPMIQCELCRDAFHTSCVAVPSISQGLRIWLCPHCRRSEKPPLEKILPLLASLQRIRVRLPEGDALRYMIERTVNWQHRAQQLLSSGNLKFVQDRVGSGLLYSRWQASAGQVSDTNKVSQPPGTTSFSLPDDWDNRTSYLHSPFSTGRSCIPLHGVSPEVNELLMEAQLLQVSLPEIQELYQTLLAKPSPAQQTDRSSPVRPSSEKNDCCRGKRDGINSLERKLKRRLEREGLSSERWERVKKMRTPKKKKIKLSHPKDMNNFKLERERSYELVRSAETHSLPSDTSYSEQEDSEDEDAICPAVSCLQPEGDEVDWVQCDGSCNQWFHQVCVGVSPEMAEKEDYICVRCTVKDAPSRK

Records with an inconclusive call do not appear. A call without a number means that no potency is given here. Active and inactive are the calls of the source. The call rests on the fitted dose curve; in most records, active means well fitted curve in the direction sought with a large enough effect; inconclusive means small, poorly fitted or top-dose-only effect, or another doubt; inactive means no such curve, though single readings can be large; an effect the other way counts as inactive or inconclusive.

On to `COc1cc(O)c2c(c1)/C=C/C[C@H](O)[C@H](O)C(=O)/C=C\C[C@H](C)OC2=O`, for which the Potency result in test [1] is “inactive”.
Same read-out and setting: in the case of `CC(C)c1cccc(C(C)C)c1NC(=O)Nc1ccc(Sc2ccc([N+](=O)[O-])cc2)cc1` it was “inactive”; in that of `CC1(C)CC[C@]2(C(=O)O)CC[C@]3(C)C(=CCC4[C@@]5(C)C[C@@H](O)[C@H](O)[C@@](C)(CO)C5CC[C@]43C)[C@@H]2[C@@H]1O` (stereo partly specified), “inactive”.
Turning to `O=C(Nc1ccc(-n2nc(C(F)(F)F)cc2C(F)(F)F)cc1)c1ccncc1F`, in test [1], the Potency result was “inactive”.
As for `C=C1C(=O)O[C@@H]2/C=C(\C)CC/C=C(/C=O)[C@H](OC)[C@@H](OC(=O)C(C)C)[C@@H]12`, in test [1], the Potency result is “inactive”.
Same read-out and setting: in the case of `Cc1cccc(N2CCN(C(=O)c3cc(S(=O)(=O)N(C)C)ccc3N3CCCC3)CC2)c1C` it was “inactive”.
On the same count and under the same terms, in the case of `C=C1CC[C@@H](O)[C@]2(C)CC[C@H]3C(=C)C(=O)O[C@@H]3[C@@H]12` it was “inactive”; in that of `Cc1cc(-c2cnc(N)c3c(-c4ccc5scnc5c4)csc23)n(C)n1`, “inactive”.
As for `COc1cc(F)c(F)c(Nc2ccc(I)cc2F)c1NS(=O)(=O)C1(CC(O)CO)CC1` (stereo unspecified), in test [1], the Potency entry is “inactive”.
The same measure, in the same setting: the same measure for `O=C(Nc1cc(C(F)(F)F)ccc1N1CCCCC1)c1ccncc1`: “inactive”; for `C/C=C/C=C/C(=O)O[C@@H]1C=C2COC(=O)[C@]2(O)[C@@]2(C)CCCC(C)(C)[C@H]12`: “inactive”.
For `CC#C[C@@H](CC(=O)O)c1ccc(OCc2cccc(-c3ccc(C(F)(F)F)cc3)c2)cc1`, the Potency entry in test [2] was “inactive”. The call in test [3] was inactive.
For the molecule `CN[C@H]1CC[C@@H](c2ccc(Cl)c(Cl)c2)c2ccccc21`, in test [4], the call was inactive.
On to `NCCCC(=O)O`, for which the outcome in test [4] was inactive.
Turning to `CCC(CC)(NC(=O)C(C)C)C(=O)N[C@@H](CCCN=C(N)N)C(=O)NC1(C(=O)NC(c2ccc(F)cc2)c2ccc(F)cc2)CCCC1`, the molecule was classed as inactive in test [3].

Source of the values: PubChem BioAssay (NCATS).
